{"source": "PubChem BioAssay (NCI)", "note": "Where “and” joins values, the source holds several entries; their conditions need not be identical. Equal entries are not always repeated. This is part of a sample that, as a whole, favours compounds with a hit. Of some 83,000 tested, about 20% had one in any assay.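 Plates (96-well) were seeded with cells, treated with compound at one concentration, and incubated for 48 hours before percent growth was determined.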 A number with no mark means an inactive call. Calls of active or inactive are those of the source. How the source made its calls: active means growth percent below 10; inactive means the rest.", "data": [{"system": "HL-60(TB) leukemia", "test": "NCI-60 one-dose screen, 48 h (100 = growth as untreated, 0 = no growth, -100 = all killed)", "conditions": "10 µM unless noted", "values": [{"smiles": "O=P(O)(O)OCC(O)CO", "note": "(stereo not given)", "growth": "97.7%"}, {"smiles": "CCOC(=O)c1cc(C(=O)OCC)c(C)nc1C", "growth": "96.9%"}, {"smiles": "COc1cc(-c2cc(-c3nc4ccccc4[nH]3)[nH]n2)cc(OC)c1OC", "growth": "-22.9% (active)"}, {"smiles": "Cc1ccc(NC(=O)c2ccc(CN3CCN(C)CC3)cc2)cc1Nc1nccc(-c2cccnc2)n1", "growth": "107% and 89.8%"}, {"smiles": "Cc1nc2n(c(=O)c1CCN1CCC(c3noc4cc(F)ccc34)CC1)CCC[C@@H]2O", "growth": "89.7%"}, {"smiles": "CCOc1cc(CNc2ccc(N3CCOCC3)c(C(=O)O)c2)ccc1OC", "growth": "106%"}, {"smiles": "C[C@@H](Oc1cc(C(=O)Nc2ccc(C(=O)N3CCN(C)CC3)cc2)nnc1N)c1c(Cl)ccc(F)c1Cl", "growth": "88.3%"}, {"smiles": "COc1cc(-c2nc3cc(Cl)c(Cl)cc3[nH]2)ccc1OCC(=O)NN", "growth": "82%"}, {"smiles": "OCc1nnn(-c2ccccc2)c1CO", "growth": "89.1%"}, {"smiles": "COC(=O)CNC(=O)[C@@H](OC)[C@@H]1Cc2cc3cc(OC4CC(OC5CC(O)C(O)C(C)O5)C(O)C(C)O4)c(C)c(O)c3c(O)c2C(=O)[C@H]1OC1CC(OC2CC(OC3CC(C)(O)C(O)C(C)O3)C(O)C(C)O2)C(O)C(C)O1", "note": "(stereo not given in full)", "growth": "41%"}, {"smiles": "COc1ccc(CCNC(=S)NN)cc1OC", "growth": "92.1%"}, {"smiles": "O=C(Nc1cccc2[nH]c(C(F)(F)F)nc12)c1cc(Cl)ccc1Cl", "growth": "36.4%"}, {"smiles": "O=C1c2cc(I)ccc2Oc2cc([N+](=O)[O-])ccc2N1c1ccc(Cl)cc1F", "growth": "55.9%"}, {"smiles": "C=CCn1c(SCC(=O)Nc2ccc(C(=O)/C=C/c3cc4cc(OC)ccc4nc3Cl)cc2)nnc1-c1ccc(Br)cc1", "growth": "81.3%"}, {"smiles": "CCOC(=O)C#Cc1c(C(=O)OCC)nnn1[C@@H]1O[C@H](CO)[C@H]2OC3(CCCCC3)O[C@H]21", "growth": "52.8%"}, {"smiles": "O=C(Nc1ccc(OS(=O)(=O)c2ccccc2)cc1)C12CC3CC(CC(C3)C1)C2", "growth": "37.3%"}, {"smiles": "CCN(CC)CCC(CNc1ccnc2cc(Cl)ccc12)c1ccc(OC)cc1", "note": "(stereo not given)", "growth": "63.7% and 61.7%"}, {"smiles": "COc1cc(NC(=O)COc2ccccc2)c(C(N)=O)cc1OC", "growth": "-11.7% (active)"}, {"smiles": "Cn1cc(-c2noc(-c3cn(C)c4ncc(F)cc34)n2)c2ccccc21", "growth": "85.5%"}, {"smiles": "O=c1c(N=Nc2nccs2)c(-c2ccccc2)[nH]n1-c1nc(-c2ccccc2)cs1", "growth": "15.8%"}, {"smiles": "CCN(Cc1ccc(CN(CC)C(=O)C(Br)Br)cc1)C(=O)C(Br)Br", "growth": "13.1%"}, {"smiles": "COc1ccc(-c2nc(NN)c3c(C)nn(-c4ccc(F)cc4)c3n2)cc1", "growth": "0.613% (active)"}, {"smiles": "NC(=S)N1N=C(c2ccccc2)CC1c1cn(-c2ccccc2)nc1-c1ccc(OCc2ccccc2)cc1", "note": "(stereo not given)", "growth": "114%"}, {"smiles": "O=c1c2cc(F)ccc2sc2c(N3CCCCC3)nc3ccccc3c12", "growth": "102%"}, {"smiles": "O=c1oc2ccc([N+](=O)[O-])cc2cc1Br", "growth": "105%"}, {"smiles": "Cc1cc2c([nH]1)CSc1cc(S(=O)(=O)c3ccccc3)c(=O)[nH]c1-2", "growth": "27.7% [100 µM]"}, {"smiles": "CC(=O)Nc1nc2ccc(NS(=O)(=O)c3cccc4c(N(C)C)cccc34)cc2[nH]1", "growth": "27.8%"}, {"smiles": "COc1cc(C(=O)NN=C2c3ccccc3-c3ccccc32)cc(OC)c1OC", "growth": "11.4%"}, {"smiles": "O=[N+]([O-])c1ccc(N/N=C/c2c(O)ccc3ccccc23)nc1", "growth": "9.55% (active)"}, {"smiles": "CSc1oc(C)nc1[P+](c1ccccc1)(c1ccccc1)c1ccccc1", "growth": "46.5%"}, {"smiles": "CCn1c2ccccc2c2cc(NC(=O)Nc3ccc([N+](=O)[O-])cc3C)ccc21", "growth": "18.7%"}, {"smiles": "CC(=O)N1N=C(c2ccc(Cl)cc2)CC1c1cn(-c2ccccc2)nc1-c1ccc([N+](=O)[O-])cc1", "note": "(stereo not given)", "growth": "121%"}, {"smiles": "Cc1c(Cc2ccccc2)c(=O)oc2c(C)c(OCC(=O)n3nc(C#N)cc3N)ccc12", "growth": "101%"}, {"smiles": "O=C(C[C@]1(O)C(=O)Nc2ccccc21)c1cccc(C(F)(F)F)c1", "growth": "102%"}, {"smiles": "NC(=S)N/N=C/Cc1ccccc1", "growth": "47.2%"}, {"smiles": "C[C@]12CCC(=O)C[C@H]1CC[C@@H]1[C@@H]2CC[C@@]2(C)[C@H]1CC[C@]2(O)C(=O)CO", "growth": "126%"}, {"smiles": "CCCCCCc1cc2cc(-c3csc(/C=C/c4ccccc4)n3)c(=O)oc2cc1O", "growth": "-46.8% (active)"}, {"smiles": "Fc1c[c-]c(-c2ccccn2)c(F)c1.Fc1c[c-]c(-c2ccccn2)c(F)c1.[Cl][Pt+].[Cl][Pt+].c1ccc([PH+](C[PH+](c2ccccc2)c2ccccc2)c2ccccc2)cc1", "growth": "6.62% (active)"}, {"smiles": "CCCC1CCC(=C2C(=O)CCC2=O)O1", "note": "(stereo not given)", "growth": "148% and 153%"}, {"smiles": "CC(C)C(=O)Nc1ccc([N+](=O)[O-])c(C(F)(F)F)c1", "growth": "91.1% and 98.3%"}]}]}
